Experimental data as given in the supplement of paper PMC10849652.
About 8,800 targets were measured; listed, in parts, are those with a hit and a random draw of the rest. About 0.5% of all pairs of compound and target were hits.

Tests used:
Assay in all cases: log2 fold change, soluble protein after heating vs DMSO (PISA); higher = thermal stabilisation; K562 lysate, 10 uM; active = over 0.2 and 3.5 SD of the protein, either way, in both replicates (recomputed)
[1] = compound: C#Cc1cccc(Nc2ncnc3cc(OCCOC)c(OCCOC)cc23)c1 [erlotinib]
How it was run: (§1)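 Values give the log-two fold change in thermal stability against solvent controls, from duplicates. Crude K562 extract at 1 mg/mL protein, made by dounce homogenisation in PBS pH 7.4 with 1 mM MgCl2, was treated with 10 μM compound for 30 min. After 3 min heating across 48°C-58°C, aliquots were pooled, adjusted to 0.5% NP-40 at 4°C and centrifuged at 21,000xg for 90 min. The supernatant was measured by TMTpro 16plex LC-MS/MS with channel sums equalised.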

[2] = compound: C/C(=N\NC(=O)C1=CC(=CC=C1)S(=O)(=O)N2CCOCC2)/C3=C(C=CC(=C3)Cl)O
How it was run: as §1

[3] = compound: C1=CC(=CC=C1C2=NC3=C(N2)C=C(C=C3)C(=O)N)OC4=CC=C(C=C4)Cl
How it was run: as §1

[4] = compound: C1=CC2=C(C=CC(=C2)/C=C\3/C(=O)NC(=NCC4=CC=CS4)S3)N=C1
How it was run: as §1

[5] = compound: C1=CC2=NC=CN=C2C=C1/C=C/3\C(=O)NC(=O)S3
How it was run: as §1

[6] = compound: C1=CC=C(C=C1)C2=NC(=C(N2)C3=CC=NC=C3)C4=CC(=C(C=C4)Cl)O
How it was run: as §1

[7] = compound: C1=CC=C2C(=C1)C3=NNC4=CC=CC(=C43)C2=O
How it was run: as §1

[8] = compound: C1CCN(C1)C(=O)NC2=CC=CC(=C2)NC3=NC=C(C(=N3)NCCC4=CN=CN4)Br
How it was run: as §1

[9] = compound: C1CN(CCC1(CC2=CC=C(C=C2)Cl)N)C3=NC=NC4=C3C=CN4
How it was run: as §1

[10] = compound: C1COCCN1CCN2C3=CC=CC=C3N=C2NC(=O)C4=CC(=CC=C4)[N+](=O)[O-] [IRAK-1-4 Inhibitor I]
How it was run: as §1

[11] = compound: C=CC(=O)N1CCC[C@@H](n2nc(-c3ccc(Oc4ccccc4)cc3)c3c(N)ncnc32)C1 [ibrutinib]
How it was run: as §1

[12] = compound: CC(=O)c1cnc2ccc(-c3cc(Cl)c(O)c(Cl)c3)nc2c1N[C@H]1CC[C@H](CN(C)C)CC1
How it was run: as §1

[13] = compound: CC(C)(C)Cn1c(N)nc2ccc(-c3[nH]c(C(C)(C)C)nc3-c3ccc(F)cc3)nc21 [ralimetinib]
How it was run: as §1

[14] = compound: CC(C)(O)CC(=O)NCCn1ccc2ncnc(Nc3ccc(Oc4cccc(C(F)(F)F)c4)c(Cl)c3)c21
How it was run: as §1

[15] = compound: CC(C)C1=C2N=C(C=C(N2N=C1)NCC3=CC=CC=C3)NCCCCCCN
How it was run: as §1

[16] = compound: CC1=C(C(CC(=O)N1)C2=CC=C(C=C2)C(F)(F)F)C(=O)NC3=C(C=C4C(=C3)C=NN4)F
How it was run: as §1

[17] = compound: CC1=C(C2=C(C=C1)C(=O)C3=CC=CC=C3N2CCCN)C
How it was run: as §1

[18] = compound: CC1=C(C=C(C=C1)NC(=O)C2=CC(=CC=C2)C(C)(C)C#N)NC3=CC4=C(C=C3)N=CN(C4=O)C
How it was run: as §1

[19] = compound: CC1=C(C=C(C=C1)NC(=O)C2=CC(=CC=C2)N(C)C)NC(=O)C3=CC=C(C=C3)O
How it was run: as §1

[20] = compound: CC1=CC=C(C=C1)SC2=C3C=C(SC3=CN=C2)C(=O)N
How it was run: as §1

Measured: log2 fold change

HELQ (UniProt Q8TDG4)
UniProt Q8TDG4, sequence (Q8TDG4 whole entry, looked up): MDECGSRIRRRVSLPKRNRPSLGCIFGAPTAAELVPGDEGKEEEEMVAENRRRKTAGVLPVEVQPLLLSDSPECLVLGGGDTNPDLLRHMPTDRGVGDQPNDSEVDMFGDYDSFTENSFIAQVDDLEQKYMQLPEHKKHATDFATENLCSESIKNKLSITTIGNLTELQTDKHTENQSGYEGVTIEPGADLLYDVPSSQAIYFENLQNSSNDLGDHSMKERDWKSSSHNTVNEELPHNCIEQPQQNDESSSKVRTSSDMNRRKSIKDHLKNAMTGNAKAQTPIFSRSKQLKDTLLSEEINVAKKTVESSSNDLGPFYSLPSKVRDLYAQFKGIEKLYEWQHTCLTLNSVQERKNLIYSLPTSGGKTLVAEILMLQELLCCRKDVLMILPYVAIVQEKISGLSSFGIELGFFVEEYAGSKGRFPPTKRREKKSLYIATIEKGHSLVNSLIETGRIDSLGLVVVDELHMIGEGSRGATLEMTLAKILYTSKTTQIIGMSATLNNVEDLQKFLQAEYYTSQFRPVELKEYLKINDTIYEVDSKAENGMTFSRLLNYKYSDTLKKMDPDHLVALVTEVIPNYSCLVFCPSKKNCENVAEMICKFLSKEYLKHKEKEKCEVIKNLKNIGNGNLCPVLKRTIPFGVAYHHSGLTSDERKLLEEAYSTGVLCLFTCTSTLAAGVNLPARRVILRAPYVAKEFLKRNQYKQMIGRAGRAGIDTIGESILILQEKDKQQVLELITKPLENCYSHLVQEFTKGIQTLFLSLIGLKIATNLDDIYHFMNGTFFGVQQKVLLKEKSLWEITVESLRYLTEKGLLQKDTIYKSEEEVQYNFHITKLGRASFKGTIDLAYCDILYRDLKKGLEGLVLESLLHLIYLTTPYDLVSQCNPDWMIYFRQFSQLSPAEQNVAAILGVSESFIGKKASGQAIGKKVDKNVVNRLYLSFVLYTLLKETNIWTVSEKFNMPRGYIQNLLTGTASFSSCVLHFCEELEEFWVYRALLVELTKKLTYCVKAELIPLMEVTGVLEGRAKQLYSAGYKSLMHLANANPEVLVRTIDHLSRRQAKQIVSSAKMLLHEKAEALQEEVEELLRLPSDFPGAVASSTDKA
inactive: [1] -0.029 | [2] -0.023 | [3] 0.044 | [4] 0.07 | [5] 0.019 | [6] 0.004 | [7] 0.077 | [8] 0.056 | [9] 0.064 | [10] -0.033 | [11] 0.054 | [12] 0.072 | [13] -0.007 | [14] -0.017 | [15] -0.012 | [16] 0.203 | [17] 0.003 | [18] -0.036 | [19] 0.046 | [20] -0.002

INTS3 (UniProt Q68E01)
inactive: [1] 0.015 | [2] 0.035 | [3] 0.021 | [4] -0.002 | [5] -0.008 | [6] -0.043 | [7] -0.005 | [8] 0.026 | [9] -0.083 | [10] 0.016 | [11] 0.044 | [12] 0.024 | [13] 0.019 | [14] -0.032 | [15] 0.032 | [16] -0.035 | [17] 0.004 | [18] 0.009 | [19] 0.025 | [20] -0.032

HERC2 (UniProt O95714)
inactive: [1] 0.014 | [2] 0.174 | [3] 0.115 | [4] 0.007 | [5] 0.01 | [6] 0.042 | [7] -0.061 | [8] -0.016 | [9] -0.001 | [10] -0.033 | [11] 0.001 | [12] 0.053 | [13] 0.002 | [14] 0.02 | [15] 0.082 | [16] 0.028 | [17] -0.063 | [18] 0.021 | [19] 0.041 | [20] 0.015

KBTBD4 isoform 2 (UniProt Q9NVX7)
UniProt Q9NVX7, sequence (Q9NVX7 whole entry, looked up): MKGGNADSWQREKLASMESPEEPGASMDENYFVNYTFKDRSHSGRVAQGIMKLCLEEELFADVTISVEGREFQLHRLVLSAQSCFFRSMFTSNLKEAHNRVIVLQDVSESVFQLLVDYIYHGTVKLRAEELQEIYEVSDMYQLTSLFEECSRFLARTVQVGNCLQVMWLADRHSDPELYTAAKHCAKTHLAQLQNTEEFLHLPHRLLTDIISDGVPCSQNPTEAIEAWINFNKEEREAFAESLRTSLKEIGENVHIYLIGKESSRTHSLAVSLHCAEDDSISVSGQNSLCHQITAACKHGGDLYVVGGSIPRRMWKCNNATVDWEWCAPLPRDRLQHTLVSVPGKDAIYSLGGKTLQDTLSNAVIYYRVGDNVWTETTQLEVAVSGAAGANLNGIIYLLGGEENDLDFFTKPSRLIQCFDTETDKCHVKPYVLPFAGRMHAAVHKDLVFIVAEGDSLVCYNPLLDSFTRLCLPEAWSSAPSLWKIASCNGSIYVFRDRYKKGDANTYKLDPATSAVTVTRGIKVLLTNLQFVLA
inactive: [1] 0.09 | [2] 0.013 | [3] 0.036 | [4] 0.013 | [5] -0.096 | [6] 0.016 | [7] -0.073 | [8] -0.028 | [9] 0.013 | [10] -0.017 | [11] 0.051 | [12] -0.026 | [13] -0.069 | [14] 0.009 | [15] -0.039 | [16] -0.156 | [17] -0.045 | [18] 0.142 | [19] -0.014 | [20] 0.031

GOLPH3L (UniProt Q9H4A5)
UniProt Q9H4A5, sequence (Q9H4A5 whole entry, looked up): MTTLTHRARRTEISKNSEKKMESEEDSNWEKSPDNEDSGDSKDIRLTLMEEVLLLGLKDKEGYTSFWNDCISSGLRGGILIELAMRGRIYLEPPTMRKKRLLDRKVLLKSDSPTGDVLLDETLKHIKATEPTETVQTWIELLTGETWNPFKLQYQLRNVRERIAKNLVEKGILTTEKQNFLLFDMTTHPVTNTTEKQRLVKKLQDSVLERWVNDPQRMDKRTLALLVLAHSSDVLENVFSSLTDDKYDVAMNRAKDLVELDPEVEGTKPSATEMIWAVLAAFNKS
inactive: [1] 0.028 | [2] -0.003 | [3] 0.012 | [4] 0.07 | [5] -0.03 | [6] 0.092 | [7] -0.085 | [8] 0.005 | [9] 0.03 | [10] 0.023 | [11] 0.058 | [12] 0.005 | [13] -0.058 | [14] 0.071 | [15] 0.009 | [16] -0.042 | [17] -0.01 | [18] 0.114 | [19] -0.029 | [20] 0.006

GRB10 (UniProt Q13322)
UniProt Q13322, sequence (Q13322 whole entry, looked up): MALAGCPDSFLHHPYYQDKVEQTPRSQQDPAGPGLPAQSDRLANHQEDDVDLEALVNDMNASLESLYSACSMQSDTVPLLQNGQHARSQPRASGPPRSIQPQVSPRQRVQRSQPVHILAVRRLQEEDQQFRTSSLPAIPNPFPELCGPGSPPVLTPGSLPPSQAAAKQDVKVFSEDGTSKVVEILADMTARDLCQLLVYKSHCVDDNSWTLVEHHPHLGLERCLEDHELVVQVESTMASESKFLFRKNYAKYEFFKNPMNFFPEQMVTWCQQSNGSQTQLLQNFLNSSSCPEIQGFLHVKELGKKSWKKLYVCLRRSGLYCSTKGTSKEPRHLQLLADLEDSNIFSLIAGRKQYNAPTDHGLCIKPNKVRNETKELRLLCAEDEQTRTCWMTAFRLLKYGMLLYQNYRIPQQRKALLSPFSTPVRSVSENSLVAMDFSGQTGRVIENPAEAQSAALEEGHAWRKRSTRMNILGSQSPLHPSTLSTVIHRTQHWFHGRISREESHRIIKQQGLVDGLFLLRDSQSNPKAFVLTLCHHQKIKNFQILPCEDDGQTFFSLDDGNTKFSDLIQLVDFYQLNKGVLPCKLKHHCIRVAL
inactive: [1] 0.027 | [2] -0.004 | [3] -0.06 | [4] 0.013 | [5] -0.03 | [6] 0.016 | [7] 0.019 | [8] 0.073 | [9] 0.054 | [10] -0.039 | [11] 0.015 | [12] -0.039 | [13] -0.006 | [14] -0.032 | [15] 0.014 | [16] 0.04 | [17] -0.015 | [18] -0.032 | [19] -0.006 | [20] 0.066

IMPDH2 (UniProt P12268)
inactive: [1] 0.001 | [2] -0.009 | [3] -0.018 | [4] -0.018 | [5] -0.013 | [6] -0.028 | [7] -0.003 | [8] 0.019 | [9] -0.003 | [10] 0.011 | [11] 0.049 | [12] -0.003 | [13] 0.034 | [14] 0.028 | [15] 0.025 | [16] -0.034 | [17] 0.019 | [18] 0.017 | [19] -0.006 | [20] 0.016

GMIP (UniProt Q9P107)
UniProt Q9P107, sequence (Q9P107 whole entry, looked up): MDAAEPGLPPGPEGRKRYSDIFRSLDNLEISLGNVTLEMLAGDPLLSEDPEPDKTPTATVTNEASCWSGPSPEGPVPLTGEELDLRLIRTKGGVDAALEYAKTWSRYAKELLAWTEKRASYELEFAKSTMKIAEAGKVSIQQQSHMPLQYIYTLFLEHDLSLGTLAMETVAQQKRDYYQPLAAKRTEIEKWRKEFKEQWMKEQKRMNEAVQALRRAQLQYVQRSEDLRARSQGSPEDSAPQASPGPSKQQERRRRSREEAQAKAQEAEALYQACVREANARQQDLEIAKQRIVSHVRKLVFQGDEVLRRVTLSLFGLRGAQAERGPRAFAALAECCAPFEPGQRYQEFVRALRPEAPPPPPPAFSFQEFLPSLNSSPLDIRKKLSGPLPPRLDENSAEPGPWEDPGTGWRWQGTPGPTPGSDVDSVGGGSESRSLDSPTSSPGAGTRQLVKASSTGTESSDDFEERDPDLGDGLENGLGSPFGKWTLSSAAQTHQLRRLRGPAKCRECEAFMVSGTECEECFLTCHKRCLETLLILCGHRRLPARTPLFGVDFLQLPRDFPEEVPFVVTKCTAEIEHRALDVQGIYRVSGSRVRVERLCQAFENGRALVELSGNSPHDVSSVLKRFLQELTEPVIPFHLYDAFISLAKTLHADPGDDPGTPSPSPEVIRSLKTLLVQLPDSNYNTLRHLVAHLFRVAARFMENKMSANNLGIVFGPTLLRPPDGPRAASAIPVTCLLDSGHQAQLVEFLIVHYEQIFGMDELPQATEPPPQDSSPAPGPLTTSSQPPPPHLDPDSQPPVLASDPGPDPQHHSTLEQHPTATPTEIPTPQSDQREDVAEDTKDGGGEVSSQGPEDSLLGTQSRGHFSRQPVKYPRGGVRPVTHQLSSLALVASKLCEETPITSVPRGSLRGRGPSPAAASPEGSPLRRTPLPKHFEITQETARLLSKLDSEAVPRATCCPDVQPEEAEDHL
inactive: [1] 0.014 | [2] 0.019 | [3] -0.02 | [4] -0.029 | [5] 0.009 | [6] 0.068 | [7] 0.03 | [8] -0.063 | [9] 0.019 | [10] 0.025 | [11] 0.182 | [12] 0.027 | [13] 0.023 | [14] -0.11 | [15] -0.017 | [16] 0.029 | [17] 0.03 | [18] 0.019 | [19] -0.068 | [20] 0.045

KCT2 (UniProt Q8NC54)
inactive: [1] -0.05 | [2] 0.098 | [3] 0.041 | [4] 0.017 | [5] 0.055 | [6] 0 | [7] -0.026 | [8] 0.021 | [9] 0.01 | [10] 0.031 | [11] 0.025 | [12] 0.018 | [13] 0.038 | [14] -0.076 | [15] -0.015 | [16] 0.008 | [17] -0.034 | [18] -0.025 | [19] 0.004 | [20] -0.024

HNRNPD isoform 2 (UniProt Q14103)
inactive: [1] -0.001 | [2] -0.014 | [3] -0.022 | [4] -0.027 | [5] 0.049 | [6] 0.014 | [7] -0.023 | [8] 0.012 | [9] -0.009 | [10] 0.018 | [11] 0 | [12] -0.142 | [13] -0.039 | [14] -0.01 | [15] 0.016 | [16] -0.046 | [17] 0.001 | [18] 0.034 | [19] -0.014 | [20] -0.011

ITPKA (UniProt P23677)
inactive: [1] 0.021 | [2] -0.042 | [3] 0.041 | [4] 0.043 | [5] 0.006 | [6] 0.046 | [7] 0.006 | [8] -0.07 | [9] 0.011 | [10] -0.013 | [11] 0.043 | [12] -0.009 | [13] 0.007 | [14] -0.044 | [15] 0.011 | [16] 0.023 | [17] 0.002 | [18] -0.012 | [19] 0.022 | [20] 0.026

GMPS (UniProt P49915)
UniProt P49915, sequence (P49915 whole entry, looked up): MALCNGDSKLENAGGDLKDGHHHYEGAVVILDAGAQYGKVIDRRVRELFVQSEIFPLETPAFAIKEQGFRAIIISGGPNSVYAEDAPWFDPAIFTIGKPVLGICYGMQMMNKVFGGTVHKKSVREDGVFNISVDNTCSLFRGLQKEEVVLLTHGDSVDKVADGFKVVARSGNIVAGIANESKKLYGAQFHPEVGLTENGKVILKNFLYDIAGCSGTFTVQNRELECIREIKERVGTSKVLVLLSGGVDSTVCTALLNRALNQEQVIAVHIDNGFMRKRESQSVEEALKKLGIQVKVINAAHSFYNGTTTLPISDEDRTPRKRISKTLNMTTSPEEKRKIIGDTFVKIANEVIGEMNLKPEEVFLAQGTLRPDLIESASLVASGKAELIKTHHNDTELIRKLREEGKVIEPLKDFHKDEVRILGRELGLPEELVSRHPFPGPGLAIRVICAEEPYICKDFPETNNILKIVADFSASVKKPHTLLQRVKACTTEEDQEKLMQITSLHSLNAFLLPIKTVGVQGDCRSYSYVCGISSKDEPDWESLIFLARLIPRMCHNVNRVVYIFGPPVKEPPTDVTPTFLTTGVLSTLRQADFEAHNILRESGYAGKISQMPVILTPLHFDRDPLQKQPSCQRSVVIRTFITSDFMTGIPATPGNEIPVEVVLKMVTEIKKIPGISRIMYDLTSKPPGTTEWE
inactive: [1] 0.014 | [2] -0.025 | [3] 0.004 | [4] 0.029 | [5] -0.013 | [6] -0.007 | [7] -0.009 | [8] -0.003 | [9] 0.017 | [10] -0.004 | [11] -0.034 | [12] 0.003 | [13] 0.009 | [14] 0.013 | [15] 0.006 | [16] -0.032 | [17] 0.025 | [18] -0.024 | [19] 0.015 | [20] 0.02

IFITM3 (UniProt Q01628)
UniProt Q01628, sequence (Q01628 whole entry, looked up): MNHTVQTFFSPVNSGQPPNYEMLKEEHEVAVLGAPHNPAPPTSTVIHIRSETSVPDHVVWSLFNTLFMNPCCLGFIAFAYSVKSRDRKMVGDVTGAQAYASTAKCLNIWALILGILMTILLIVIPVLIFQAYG
inactive: [1] -0.136 | [2] -0.11 | [3] 0.062 | [4] 0.004 | [5] -0.094 | [6] -0.122 | [7] 0.084 | [8] -0.095 | [9] -0.069 | [10] -0.026 | [11] -0.07 | [12] -0.042 | [13] 0.179 | [14] 0.078 | [15] 0.003 | [16] -0.173 | [17] -0.117 | [18] -0.133 | [19] -0.026 | [20] 0.129

HNRNPH2 (UniProt P55795)
inactive: [1] -0.035 | [2] 0.112 | [3] 0.028 | [4] -0.047 | [5] 0.02 | [6] 0.038 | [7] -0.015 | [8] 0.01 | [9] -0.013 | [10] 0 | [11] 0.017 | [12] 0 | [13] -0.03 | [14] -0.023 | [15] -0.01 | [16] 0.056 | [17] 0.024 | [18] 0.081 | [19] 0.053 | [20] 0.029

HARS (UniProt P12081)
UniProt P12081, sequence (P12081 whole entry, looked up): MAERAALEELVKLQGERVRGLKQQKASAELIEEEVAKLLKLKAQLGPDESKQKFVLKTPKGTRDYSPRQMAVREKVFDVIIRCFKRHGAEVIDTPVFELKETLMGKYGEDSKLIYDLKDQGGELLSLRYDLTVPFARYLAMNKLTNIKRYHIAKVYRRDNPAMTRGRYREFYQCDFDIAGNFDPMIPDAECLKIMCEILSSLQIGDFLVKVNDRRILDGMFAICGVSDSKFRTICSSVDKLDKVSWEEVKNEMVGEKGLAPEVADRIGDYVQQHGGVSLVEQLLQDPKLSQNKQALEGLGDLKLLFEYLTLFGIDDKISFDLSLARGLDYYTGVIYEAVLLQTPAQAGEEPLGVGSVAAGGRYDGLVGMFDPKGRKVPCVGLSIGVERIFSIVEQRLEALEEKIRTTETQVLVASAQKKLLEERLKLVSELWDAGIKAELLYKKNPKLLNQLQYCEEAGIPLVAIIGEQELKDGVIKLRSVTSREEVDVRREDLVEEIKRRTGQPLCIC
inactive: [1] -0.034 | [2] 0.006 | [3] -0.002 | [4] 0.021 | [5] -0.036 | [6] -0.005 | [7] 0.019 | [8] -0.016 | [9] 0.001 | [10] -0.002 | [11] -0.049 | [12] 0.022 | [13] -0.002 | [14] 0.015 | [15] -0.039 | [16] -0.015 | [17] 0.008 | [18] 0.005 | [19] 0.008 | [20] 0.005

HMGB1 (UniProt P09429)
inactive: [1] -0.024 | [2] -0.017 | [3] -0.021 | [4] -0.03 | [5] -0.001 | [6] 0.035 | [7] 0.007 | [8] 0.012 | [9] 0.001 | [10] -0.015 | [11] -0.012 | [12] -0.013 | [13] -0.102 | [14] 0.057 | [15] 0.032 | [16] -0.022 | [17] -0.002 | [18] 0.036 | [19] -0.077 | [20] -0.098
